Screens (PubChem BioAssay)
Avidin bead fluor = compound fluoresces at 488/530 nm on avidin beads. compound fluorescence 488/530 nm, flow cytometry; active compounds read high. fluorescence (KMESF) at 10 µM. 220,000 compounds, 0.38% hits; in the data active = fluorescence above about 47
RGS4-Gao reg = modulates binding of RGS4 to human Galphao | P09471 | Multiplexed bead flow cytometry; actives lie on both sides | binding response (% of control), % at 10 µM | 220,000 compounds, 0.33% hits; in the data active = binding response below about 49% or above about 150%; inactive = in between;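 note: fluorescent Galphao activated with aluminum fluoride binding bead-coupled RGS4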
RGS7-Gao = regulators of human RGS7-Galphao interaction; P09471; binding response (% of control), % at 10 µM; AID 1439; 220,000 compounds, 0.35% hits; Multiplexed bead flow cytometry, RGS7-Galphao binding; actives lie on both sides; in the data active = binding response below about 49% or above about 150%; inconclusive = no clear call, values can overlap the other calls; inactive = in between;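 note: fluorescent Galphao held in activated GDP-AlF4 state binding bead-coupled RGS7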
GSH fluor = compound fluoresces at 488/530 nm on GSH beads. AID 1776. fluorescence (KMESF) at 10 µM. 190,000 compounds, 0.25% hits. GSH beads flow cytometry, compound fluorescence 488/530 nm; active compounds read high; in the data active = fluorescence above about 89;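 note: glutathione beads carrying GST-tagged Bcl family fusion proteins plus one bare bead set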
RGS8-Gao reg = modulates binding of RGS8 to human Galphao. 220,000 compounds, 0.34% hits. response (percent of control binding), % at 10 µM. multiplexed bead flow cytometry; actives lie on both sides. AID 1423. P09471; in the data active = response below about 60% or above about 140%; inactive = in between;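 note: Galphao activated as the GDP aluminium fluoride complex binding bead-coupled RGS8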
RGS16-Gao HTS = RGS16-Galphao interaction regulator (human) | bead-based flow cytometry RGS16-Galphao binding, fluorescence; actives lie on both sides | 220,000 compounds, 0.38% hits | binding response (% of control), % at 10 µM | O15492+P09471 | AID 1441;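 note: Galphao activated by GDP with aluminum fluoride before binding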
Target sequence (O15492 whole entry, looked up): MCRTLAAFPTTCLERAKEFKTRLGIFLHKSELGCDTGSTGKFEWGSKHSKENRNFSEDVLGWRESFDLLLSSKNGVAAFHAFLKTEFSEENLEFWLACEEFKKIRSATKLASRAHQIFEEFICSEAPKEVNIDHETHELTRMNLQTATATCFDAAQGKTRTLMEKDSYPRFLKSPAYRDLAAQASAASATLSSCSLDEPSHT
Target sequence (P09471 whole entry, looked up): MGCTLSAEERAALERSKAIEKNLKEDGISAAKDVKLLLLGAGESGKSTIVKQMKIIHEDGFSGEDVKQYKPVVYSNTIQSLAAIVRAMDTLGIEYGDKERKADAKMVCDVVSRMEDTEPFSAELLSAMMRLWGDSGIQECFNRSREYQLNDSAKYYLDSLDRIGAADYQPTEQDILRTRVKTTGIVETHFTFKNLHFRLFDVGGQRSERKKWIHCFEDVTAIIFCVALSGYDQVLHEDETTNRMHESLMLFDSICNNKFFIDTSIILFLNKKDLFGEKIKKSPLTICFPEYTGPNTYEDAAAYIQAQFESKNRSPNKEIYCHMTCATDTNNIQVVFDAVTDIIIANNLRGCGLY
RGS-Gao = modulates binding between human RGS4 and Galphao | RGS4–Galpha-o binding response, % at 10 µM | 1,600 compounds, 99% hits | shares compounds with RGS16-Gao HTS | AID 1504 | multiplexed bead flow cytometry, RGS–Galpha-o binding;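 note: fluorescently labeled Galpha-o bound to GDP with aluminium fluoride binding biotinylated RGS beads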
Avidin counter = biotin-avidin bead binding disruption counter-screen | inhibition, % at 10 µM | streptavidin beads, fluorescein-biotin binding, flow cytometry | 1,700 tested, under 10 active | shares compounds with RGS16-Gao HTS;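 active = inhibition above 50%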;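 note: median green fluorescence of gated singlet beads compared with DMSO control wells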
RGS8-Gao single = RGS8-Galphao interaction regulation, single point confirmation | 1,700 compounds, 3% hits | bead-based flow cytometry RGS8-Galphao binding, fluorescence; actives lie on both sides | binding response (% of control), % at 10 µM | AID 1836 | shares compounds with RGS16-Gao HTS; in the data active = binding response below about 72% or above about 130%; inactive = in between;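 note: Galphao activated as GDP AlF4 complex before binding bead RGS8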
RGS7-Gao single = RGS7-Galphao interaction regulation, single point confirmation | response (percent of control binding), % at 10 µM | shares compounds with RGS16-Gao HTS | bead-based flow cytometry RGS7-Galphao binding; actives lie on both sides | 1,700 compounds, 7.8% hits | AID 1837; in the data active = response below about 75% or above about 130%; inactive = in between;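 note: fluorescent Galphao activated with GDP and aluminum fluoride binding bead-coupled RGS7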
RGS16-Gao conf = confirmation of regulators of human RGS16-Galphao interaction; shares compounds with RGS16-Gao HTS; response (% of control binding), % at 10 µM; 1,700 compounds, 4% hits; bead-based flow cytometry, RGS16-Galphao binding; actives lie on both sides; AID 1838; in the data active = response below about 74% or above about 130%; inactive = in between;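 note: Galphao activated as the GDP aluminium fluoride complex binding bead-coupled RGS16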
RGS4-Gao single = confirmation of regulators of human RGS4-Galphao interaction | shares compounds with RGS16-Gao HTS | RGS4-Galphao binding, multiplexed bead flow cytometry; actives lie on both sides | binding response (% of control), % at 10 µM | 1,700 compounds, 4% hits | AID 1840; in the data active = binding response below about 74% or above about 130%; inactive = in between
RGS19-Gao single = RGS19-Galphao interaction regulation, single point confirmation; bead-based flow cytometry RGS19-Galphao binding; actives lie on both sides; response (percent of control binding), % at 10 µM; 1,700 compounds, 5% hits; shares compounds with RGS16-Gao HTS; AID 1841; in the data active = response below about 50% or above about 160%; inactive = in between
Numbers stand for hits; – = inactive; ? = inconclusive; · = not tested or not shown; ! = not confirmed by another sample; [ ] = dose if it differs, or a comment. Rows were chosen to be rich in hits. Some 1.2% of all compounds tested hit in one or more screens of this group. Unless noted, the rule behind the calls is not given here.

SMILES	Avidin bead fluor	RGS4-Gao reg	RGS7-Gao	GSH fluor	RGS8-Gao reg	RGS16-Gao HTS	Avidin counter	RGS8-Gao single	RGS7-Gao single	RGS16-Gao conf	RGS4-Gao single	RGS19-Gao single	others
COc1ccc(NP(=O)(Nc2ccc(OC)cc2)Oc2ccccc2)cc1	–	–	–	–	–	–	·	·	·	·	·	·
Cn1cccc1CN1CCN(C(=O)COc2ccccc2)CC1	–	–	–	–	–	–	·	·	·	·	·	·
Cc1ccc(C(=O)N[C@@H](C)CN2C3=NC[C@H](Cc4ccccc4)N3C[C@H]2Cc2ccc(O)cc2)cc1Br	–	–	?	·	–	–	·	·	·	·	·	·
CCOP(=O)(OCC)C(O)c1ccc(OC)cc1 (centres undefined)	·	·	·	·	·	·	–	–	–	–	–	–
COc1ccc(C(c2c(O)c3ccccc3oc2=O)c2c(C)n(C)n(-c3ccccc3)c2=O)cc1 (centres undefined)	–	–	–	–	–	–	·	·	·	·	·	·
CCN(CC)c1ccc(/C=C2/C(=O)NC(=O)N(CC3CCCO3)C2=O)cc1 (centres undefined)	–	–	–	–	–	–	·	·	·	·	·	·
O=P(Nc1ccccc1)(Nc1ccccc1)Oc1ccccc1	–	–	–	–	–	10.5	–	–	–	–	–	–	RGS-Gao=80.5
O=C1NC(=O)N(CC2CCCO2)C(=O)/C1=C/c1cccs1 (centres undefined)	75	185[activator]	?	·	–	–	–	–	–	–	–	–
O=C(O)CC1OCC=C2CN3CCC45C6=CC(=O)C(=O)C([N+](=O)[O-])=C6NC4C1C2CC35 (centres undefined)	–	46.1	?	·	–	–	–	–	–	–	–	–
Cc1nc2ccccc2c(=O)n1-c1cc(F)ccc1F	–	–	–	–	–	–	·	·	·	·	·	·
OCC#CC[N+]1(CC#Cc2ccccc2)CCOCC1	–	–	–	–	–	–	·	·	·	·	·	·
c1ccc(CCn2nnnc2CN2CCC(n3nnc4ccccc43)CC2)cc1	–	–	–	–	161.1[activator]	–	–	–	–	–	–	–	RGS-Gao=130.6
Cn1nc(-c2ccc(OCC(=O)N3CCN(Cc4ccccc4)CC3)cc2)c2ccccc2c1=O	–	35!	42!	–	–	–	–	–	–	–	–	–
O=C1/C(=C\c2cccnc2)N2CCC1CC2	–	–	?	·	–	–	·	·	·	·	·	·
O=C(NC12CC3CC(CC(C3)C1)C2)OC1CN2CCC1CC2 (centres undefined)	–	166.7[activator]	?	·	–	–	–	–	–	–	–	–
COC(=O)c1ccc(CN2CCN(Cc3ccccc3)CC2)cc1	–	–	–	–	–	–	·	·	·	·	·	·
COc1cccc(C2(O)CCSCC2CN(C)C)c1 (centres undefined)	–	–	–	–	–	–	·	·	·	·	·	·
CCOC(=O)C(C)(CC)NC(=O)CSP(=S)(OCC)OCC (centres undefined)	–	–	–	–	–	–	·	·	·	·	·	·
